Measured values from PubChem BioAssay.
Activity calls are given as the source filed them. Unless noted, no rule for the calls is given here.

Key:
[1] = Plasmodium falciparum growth inhibition, primary screen, strain 3D7, DAPI fluorescence, 100 nL (AID 1184);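 also: parasites grown inside human red blood cells in medium with human serum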; conditions: P. falciparum 3D7 growth, 3 d, higher = more signal
[2] = target: Homeobox protein Hox-A13 (Mus musculus) (UniProt Q62424); assay: inhibitors of HoxA13-DNA binding, primary screen, biochemical, fluorescence polarization, labeled oligonucleotide (AID 1185); conditions: 15 min, higher = more signal, called active from +8 up or from −8 down
Chain of Homeobox protein Hox-A13 (Mus musculus) (Q62424 whole entry, looked up): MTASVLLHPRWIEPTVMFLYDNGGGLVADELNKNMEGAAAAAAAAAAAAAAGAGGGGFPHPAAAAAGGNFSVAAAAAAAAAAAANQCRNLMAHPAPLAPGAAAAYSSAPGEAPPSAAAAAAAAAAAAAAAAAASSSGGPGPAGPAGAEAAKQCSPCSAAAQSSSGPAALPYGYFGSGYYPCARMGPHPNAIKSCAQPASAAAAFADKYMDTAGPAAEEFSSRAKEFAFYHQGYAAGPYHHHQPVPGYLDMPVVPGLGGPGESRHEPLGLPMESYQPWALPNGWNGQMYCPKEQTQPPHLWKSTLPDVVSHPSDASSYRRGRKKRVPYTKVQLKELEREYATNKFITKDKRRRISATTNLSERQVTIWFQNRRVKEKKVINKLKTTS

[3] = inhibitors of hydroxyurea-induced Chk1 phosphorylation, primary screen, imaging, HeLa, phospho-Chk1 antibody, percent positive cells (AID 1186); conditions: hydroxyurea-induced phospho-Chk1 immunofluorescence imaging, higher = more signal
[4] = inhibitors of hydroxyurea-induced Chk1 phosphorylation, primary screen, imaging, HeLa, phospho-Chk1 nuclear intensity (AID 1187); conditions: hydroxyurea-induced phospho-Chk1 immunofluorescence imaging, higher = more signal; also: test concentration not given here

SMILES: C=CCC(OC(C)=O)[C@@H]1[C@@H](N(Cc2cccc3ccccc23)C(=O)c2cccc3ccccc23)c2cc(OCCCO)ccc2N1C(=O)Cc1ccc(OC)cc1 (some centres not stated)
- z-score [1]: -2.48
- z-score [2]: -1.57 (inactive)
- z-score [3]: -0.0578 (inactive)
- z-score [4]: 0.507 (inactive)

SMILES: CCCNC(=O)[C@@H]1c2ccccc2C(=O)N(Cc2cc(C(F)(F)F)cc(C(F)(F)F)c2)[C@H]1c1ccc(CO)cc1
- z-score [1]: -1.64
- z-score [2]: -1.94 (inactive)
- z-score [3]: -0.319 (inactive)
- z-score [4]: 0.0789 (inactive)

SMILES: COCCCNC(=O)[C@@]1(Cc2ccccc2CN=[N+]=[N-])COC(c2ccc(OCCCO)cc2)=N1
- z-score [1]: -2.1
- z-score [2]: -4.83 (inactive)
- z-score [3]: -0.742 (inactive)
- z-score [4]: -0.73 (inactive)

SMILES: CC(C)C[C@@H]1NC(=O)[C@H]2C[C@@H](C(=O)NCCCC[N+](C)(C)C)[C@@H](c3cccc(OCCO)c3)N2C1=O
- z-score [1]: 1
- z-score [2]: -2.24 (inactive)
- z-score [3]: 0.656 (inactive)
- z-score [4]: 0.824 (inactive)

SMILES: COc1ccc([Si](C)(C)[C@@H]2[C@@H](CCn3cc([C@H](O)c4ccccc4)nn3)O[C@]3(C(=O)N(C)c4c(Br)cc(C)cc43)[C@H]2C)cc1
- z-score [1]: -1.22
- z-score [2]: -3.19 (inactive)
- z-score [3]: -0.973 (inactive)
- z-score [4]: -0.208 (inactive)

SMILES: CC(C)(C)OC(=O)CC[C@@]12N=C(c3ccc(OCCCO)cc3)O[C@@H]1c1ccccc1N(Cc1ccccc1)C2=O
- z-score [1]: -2.19
- z-score [2]: -1.44 (inactive)
- z-score [3]: -0.501 (inactive)
- z-score [4]: -0.284 (inactive)

SMILES: C=C(COC)/C(=C/C[C@H](OC(C)=O)c1ccc(CO)o1)c1cnc2ccccc2c1
- z-score [1]: -0.649
- z-score [2]: -4.41 (inactive)
- z-score [3]: -0.595 (inactive)
- z-score [4]: -0.669 (inactive)

SMILES: CC(C)NC(=O)[C@@H]1c2ccccc2C(=O)N(Cc2cc(F)cc(C(F)(F)F)c2)[C@H]1c1ccc(CO)cc1
- z-score [1]: -0.327
- z-score [2]: -2.19 (inactive)
- z-score [3]: -0.121 (inactive)
- z-score [4]: 0.0894 (inactive)

SMILES: CO[C@H]1O[C@H](CO)[C@@H](OC(=O)Nc2ccccc2)[C@H](OC(=O)Nc2ccccc2-c2ccccc2)[C@@H]1OC(=O)Nc1ccccc1-c1ccccc1
- z-score [1]: -2.3
- z-score [2]: -1.96 (inactive)
- z-score [3]: -0.515 (inactive)
- z-score [4]: -0.367 (inactive)

SMILES: O=c1n(-c2ccccc2)c(=O)n2n1CC(COc1ccccc1)=C1[C@@H](CCc3ccccc3)OB(O)C[C@@H]12
- z-score [1]: -1.02
- z-score [2]: -6.66 (inactive)
- z-score [3]: -0.337 (inactive)
- z-score [4]: -0.175 (inactive)

SMILES: CCCNC(=O)[C@@]1(Sc2ccc(C)cc2)CC(=O)N(Cc2cc(C(F)(F)F)cc(C(F)(F)F)c2)[C@@H]1c1ccc(CO)cc1I
- z-score [1]: -0.975
- z-score [2]: -2.86 (inactive)
- z-score [3]: -0.661 (inactive)
- z-score [4]: -0.6 (inactive)

SMILES: C=CCC(OC(C)=O)[C@@H]1[C@@H](N(Cc2ccc(-c3ccccc3)cc2)C(=O)c2ccc(-c3ccccc3)cc2)c2cc(OCCCO)ccc2N1C(=O)c1ccc(-c2ccccc2)cc1 (some centres not stated)
- z-score [1]: -0.883
- z-score [2]: -0.513 (inactive)
- z-score [3]: -0.293 (inactive)
- z-score [4]: 0.122 (inactive)

SMILES: C=CCC(OC(C)=O)[C@@H]1[C@@H](N(Cc2cc3ccccc3o2)C(=O)c2ccc(-c3ccccc3)cc2)c2cc(OCCCO)ccc2N1C(=O)c1ccc(-c2ccccc2)cc1 (some centres not stated)
- z-score [1]: -1.63
- z-score [2]: -0.639 (inactive)
- z-score [3]: -0.604 (inactive)
- z-score [4]: -0.195 (inactive)

SMILES: O=C(O)[C@H]1C[C@H]2C(=O)N[C@@H](Cc3ccccc3)C(=O)N2[C@H]1c1ccc(O)cc1
- z-score [1]: -0.453
- z-score [2]: -2.68 (inactive)
- z-score [3]: -0.119 (inactive)
- z-score [4]: -0.18 (inactive)

SMILES: COC(=O)C(CC#Cc1ccc2c(c1)[C@]1(C(=O)N2)[C@H](c2ccccc2OCCO)N2[C@H](c3ccccc3)[C@H](c3ccccc3)OC(=O)[C@H]2[C@@H]1C(=O)N1CCCCCCC1)C(=O)OC
- z-score [1]: -2.2
- z-score [2]: 3.62 (inactive)
- z-score [3]: 0.114 (inactive)
- z-score [4]: 0.72 (inactive)

SMILES: COc1ccc([Si](C)(C)[C@H]2[C@H](CC(=O)N3Cc4ccccc4C[C@H]3CO)O[C@@]3(C(=O)N(Cc4cccc(N5C(=O)COc6ccccc65)c4)c4ccccc43)[C@@H]2C)cc1
- z-score [1]: -2.22
- z-score [2]: -1.82 (inactive)
- z-score [3]: -0.558 (inactive)
- z-score [4]: -0.221 (inactive)

SMILES: O=C1c2ccccc2[C@](Cc2ccccc2I)(C(=O)O)[C@H](c2ccc(CO)cc2)N1Cc1ccccc1Cl
- z-score [1]: 0.303
- z-score [2]: -4.18 (inactive)
- z-score [3]: -0.679 (inactive)
- z-score [4]: -0.559 (inactive)

SMILES: COC(=O)C(CC#Cc1ccc2c(c1)[C@]1(C(=O)N2)[C@H](C(N)=O)[C@H]2C(=O)O[C@H](c3ccccc3)[C@H](c3ccccc3)N2[C@@H]1c1ccc(O)cc1)C(=O)OC
- z-score [1]: -0.91
- z-score [2]: -3.34 (inactive)
- z-score [3]: 0.16 (inactive)
- z-score [4]: 0.819 (inactive)

SMILES: C=CCN1C(=O)[C@@]2(O[C@@H](CCO)[C@H]([Si](C)(C)c3ccc(OC)cc3)[C@H]2C)c2cc(N(C=O)c3ccccc3)ccc21
- z-score [1]: -2.56
- z-score [2]: -3.62 (inactive)
- z-score [3]: -1.21 (inactive)
- z-score [4]: -0.407 (inactive)

SMILES: O=C1c2ccccc2C(=O)c2cc([C@H]3Oc4ccccc4S(=O)(=O)N4CCC[C@@H]34)ccc21
- z-score [1]: -1.27
- z-score [2]: -3.19 (inactive)
- z-score [3]: -0.4 (inactive)
- z-score [4]: -0.252 (inactive)

SMILES: COCCOC(=O)N1C(=O)[C@@]2(c3cc(C#CCCO)ccc31)[C@H](c1ccccc1OCCO)N1[C@H](c3ccccc3)[C@H](c3ccccc3)OC(=O)[C@H]1[C@@H]2C(=O)NC[C@H](O)c1ccccc1
- z-score [1]: -2.08
- z-score [2]: -0.117 (inactive)
- z-score [3]: -0.29 (inactive)
- z-score [4]: -0.429 (inactive)

SMILES: NC(=O)N1C(=O)C2C(C1=O)C1C=C(c3ccc(CO)cc3)C2C(C2CC2)N1Cc1cc2c(cc1Br)OCO2 (configuration not stated)
- z-score [1]: -2.14
- z-score [2]: -3.21 (inactive)
- z-score [3]: -0.136 (inactive)
- z-score [4]: -0.279 (inactive)

SMILES: C=CCNC(=O)[C@H]1[C@@H]2C(=O)O[C@@H](c3ccccc3)[C@@H](c3ccccc3)N2[C@@H](c2ccc(OCCO)cc2)[C@]12C(=O)Nc1ccc(C#CCCO)cc12
- z-score [1]: -0.739
- z-score [2]: -3.71 (inactive)
- z-score [3]: -0.229 (inactive)
- z-score [4]: -0.205 (inactive)

SMILES: COc1ccc(C#Cc2ccc3c(c2)[C@]2(C(=O)N3)[C@H](c3ccc(O)cc3)N3[C@H](c4ccccc4)[C@H](c4ccccc4)OC(=O)[C@H]3[C@@H]2C(=O)N2CCN(c3ncccn3)CC2)cc1
- z-score [1]: -2.28
- z-score [2]: 0.562 (inactive)
- z-score [3]: 0.396 (inactive)
- z-score [4]: 0.583 (inactive)

SMILES: CCCC[C@@H](O)C1=C(C)C[C@H]2C(=O)N(C)C(=O)[C@H]2[C@H]1CO
- z-score [1]: -1.46
- z-score [2]: -3.63 (inactive)
- z-score [3]: -0.425 (inactive)
- z-score [4]: -0.185 (inactive)

SMILES: CC(C)C(CO)N1C(=O)[C@@H]2[C@H]3C(=O)OCC=C[C@H]3OC23C=CCN(Cc2ccccc2)C(=O)[C@@H]13 (some centres not stated)
- z-score [1]: -0.383
- z-score [2]: -2.93 (inactive)
- z-score [3]: -0.228 (inactive)
- z-score [4]: -0.647 (inactive)

SMILES: C=CCNC(=O)[C@@H]1[C@H]2C(=O)O[C@H](c3ccccc3)[C@H](c3ccccc3)N2[C@H](c2ccc(O)cc2)[C@@]12C(=O)N(C(=O)OCCOC)c1ccc(C#Cc3ccc(OC)cc3)cc12
- z-score [1]: -1.08
- z-score [2]: -0.182 (inactive)
- z-score [3]: 0.148 (inactive)
- z-score [4]: 0.446 (inactive)

SMILES: O=C1O[C@H](c2ccccc2)[C@H](c2ccccc2)N2[C@H]1[C@@H](C(=O)Nc1nc3ccccc3s1)[C@]1(C(=O)Nc3ccc(C#CCCO)cc31)[C@H]2c1ccccc1OCCO
- z-score [1]: -2.23
- z-score [2]: 2.73 (inactive)
- z-score [3]: 0.288 (inactive)
- z-score [4]: 0.492 (inactive)

SMILES: COC(=O)C1=CC(CCCO)=CC(C2CC2)N(Cc2cc3c(cc2Br)OCO3)C=C1C(=O)OC (configuration not stated)
- z-score [1]: -0.963
- z-score [2]: -4.63 (inactive)
- z-score [3]: -0.203 (inactive)
- z-score [4]: -0.201 (inactive)

SMILES: C=C(COC)C(=O)CC[C@H](OC(=O)c1ccccc1-c1ccccc1C(=O)O)c1ccccc1OCCO
- z-score [1]: -1.11
- z-score [2]: -3.93 (inactive)
- z-score [3]: 0.269 (inactive)
- z-score [4]: -0.228 (inactive)

SMILES: C=C(CCCC)/C(=C/C[C@H](OC(=O)c1ccncc1)c1ccc(CO)o1)c1cnc2ccccc2c1
- z-score [1]: -0.209
- z-score [2]: -4.76 (inactive)
- z-score [3]: -0.762 (inactive)
- z-score [4]: -0.937 (inactive)

SMILES: C=CCC(OC(C)=O)[C@@H]1[C@@H](N(Cc2ccc(-c3cccc(C(F)(F)F)c3)o2)C(=O)c2ccc(-c3ccccc3)cc2)c2cc(OCCCO)ccc2N1C(=O)Cc1ccc(OC)cc1 (some centres not stated)
- z-score [1]: -0.809
- z-score [2]: -0.497 (inactive)
- z-score [3]: -0.138 (inactive)
- z-score [4]: -0.0148 (inactive)

SMILES: COCCOC(=O)N1C(=O)[C@@]2(c3cc(C#CCNC(N)=O)ccc31)[C@H](c1ccccc1OCCO)N1[C@H](c3ccccc3)[C@H](c3ccccc3)OC(=O)[C@H]1[C@@H]2C(=O)Nc1nc2ccccc2s1
- z-score [1]: -1.89
- z-score [2]: 1.57 (inactive)
- z-score [3]: -0.298 (inactive)
- z-score [4]: -0.154 (inactive)

SMILES: O=C(N1CCCCC1)[C@@]1(Cc2ccccc2)N=C(c2ccc(OCCCO)cc2)O[C@H]1c1ccccc1
- z-score [1]: -2.18
- z-score [2]: -3.68 (inactive)
- z-score [3]: -1.29 (inactive)
- z-score [4]: -1.55 (inactive)

SMILES: CC(C)CCC[C@@H](C)[C@H]1CC[C@@]2(C)C3=C(CC[C@]12C)[C@@]1(C)CC[C@H](OC(=O)CCl)C(C)(C)C1CC3 (some centres not stated)
- z-score [1]: -0.0992
- z-score [2]: -0.128 (inactive)
- z-score [3]: -0.199 (inactive)
- z-score [4]: -0.281 (inactive)

SMILES: COCCOC(=O)N1C(=O)[C@@]2(c3cc(C#CC4(O)CCCCCC4)ccc31)[C@H](c1ccccc1OCCO)N1[C@H](c3ccccc3)[C@H](c3ccccc3)OC(=O)[C@H]1[C@@H]2C(=O)Nc1nc2ccccc2s1
- z-score [1]: -1.67
- z-score [2]: 4.08 (inactive)
- z-score [3]: -0.201 (inactive)
- z-score [4]: -0.38 (inactive)

SMILES: CC(C)(C)OC(=O)CC[C@@]12N=C(c3ccc(OCCCO)cc3)O[C@@H]1c1ccccc1CN(Cc1ccccc1)C2=O
- z-score [1]: -2.3
- z-score [2]: -1.33 (inactive)
- z-score [3]: -0.543 (inactive)
- z-score [4]: 0.0228 (inactive)

SMILES: NC(=O)NCC#Cc1ccc2c(c1)[C@]1(C(=O)N2)[C@H](c2ccc(OCCO)cc2)N2[C@H](c3ccccc3)[C@H](c3ccccc3)OC(=O)[C@H]2[C@@H]1C(=O)Nc1nc2ccccc2s1
- z-score [1]: -0.745
- z-score [2]: 0.706 (inactive)
- z-score [3]: 0.0953 (inactive)
- z-score [4]: 0.219 (inactive)
